# Results taken from PubChem BioAssay AID463165 (Johns Hopkins Ion Channel Center, 2010).
# Hit rate of the full screen: of about 310,000 compounds, about 1,400 (0.45%) were called active.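 The calls were made as follows: active = B-score, a plate-corrected calcium signal, over three deviations above library mean, with baseline fluorescence within five deviations of library mean; inactive = the rest.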 The entries come from a sample that favours actives as a whole.
# Molecular target: Regulator of G-protein signaling 4 (Homo sapiens) (UniProt P49798)
# Sequence (P49798 whole entry, looked up): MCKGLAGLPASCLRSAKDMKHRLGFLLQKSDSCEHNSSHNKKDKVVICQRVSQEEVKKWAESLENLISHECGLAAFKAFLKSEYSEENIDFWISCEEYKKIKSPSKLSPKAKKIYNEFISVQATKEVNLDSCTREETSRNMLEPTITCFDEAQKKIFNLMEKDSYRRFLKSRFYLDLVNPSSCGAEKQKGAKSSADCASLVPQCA
# Experiment: blockers of RGS4 function in M3R calcium signaling – cell-based, HEK293 M3R inducible RGS4, calcium flux, primary screen (AID 463165);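 also: RGS4 expression induced by doxycycline in cells with stable M3 receptor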;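 as to B-score: B-score is computed from the integrated fluorescence ratio over baseline after carbachol; higher B-score means a larger calcium signal and so more RGS4 inhibition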
# Conditions: Fluo-4 calcium flux, at 10 µM, triggered by carbachol at its EC20; stronger effect = higher value
row,SMILES,B-score
1,CCOCCCNC(=O)c1cc2c(=O)n3ccccc3nc2s1,inactive
2,COc1ccc(OCc2cn3c(C)cc(C)nc3n2)cc1,inactive
3,COc1ccc(NC(=O)/C(Cl)=C(/Cl)S(=O)Cc2ccc(C)cc2)cn1 (stereo not given),5.83 (active)
4,CN(C)c1ccc(CNC2C3CC4CC(C3)CC2C4)cc1 (stereo not given),inactive
5,COCCNC(=O)C(OC(=O)c1cccs1)c1ccc(F)cc1 (stereo not given),inactive
6,O=C(Nc1ccccc1)C1CCN(C(=O)c2ccc(Br)cc2)CC1,inactive
7,Cc1c(NC(=O)c2cccnc2)c(=O)n(-c2ccccc2)n1C,inactive
8,O=C(/C=C/c1ccc(Cl)cc1Cl)c1cccnc1,inactive
9,CCOc1ccc(/C=N/NC(=O)CSc2ccccn2)cc1O,4.74 (active)
10,N#C/C(=C\C1=C(N2CCOCC2)C(=C\c2ccccc2)/CC1)C(=O)Nc1ccccc1F,inactive
11,Cc1ccc(C)c2c1cc(C)c1nnc(SCC(=O)Nc3cccc(C(=O)O)c3)n12,inactive
12,Nc1ccc(-c2nnc(-c3ccccc3)o2)cc1,inactive
13,C=C(C)C(=O)O[C@H]1C/C(C)=C\C(=O)/C=C(\C)[C@H](O)[C@@H]2OC(=O)C(=C)[C@@H]21,5.6 (active)
14,CC(C)(CNC(=O)c1cc(=O)[nH]c2ccccc12)N1CCOCC1,inactive
15,CCOc1ccc(CNC(=O)CCC(=O)N2CCSc3ccccc32)cc1,inactive
16,Cc1ccc2c(c1)N(CC(=O)NCCc1ccc(Cl)cc1)C(=O)c1cccnc1O2,inactive
17,Cc1ccc(N(C(=O)c2ccc(CN3CCOCC3)o2)C(C(=O)NCCC(C)C)c2cccs2)c(C)c1 (stereo not given),inactive
18,O=[N+]([O-])/C=C/c1ccc2c(ccn2Cc2ccccc2)c1,44.8 (active)
19,Cc1ccc(N(C(=O)c2ccc(S(=O)(=O)N(C)C)cc2)C2C=CS(=O)(=O)C2)cc1 (stereo not given),inactive
20,O=C(NC(=S)Nc1ccc(S(=O)(=O)N2CCOCC2)cc1)c1ccccc1[N+](=O)[O-],inactive
21,CC(=O)c1cccc(NC(=O)C2CCCN2S(=O)(=O)c2cccc3nsnc23)c1 (stereo not given),inactive
22,CCCCN(C(=O)/C=C/c1ccco1)c1c(N)n(CC(C)C)c(=O)[nH]c1=O,inactive
23,O=C(CN1CCCCCC1)Nc1ccc(Cl)cc1F,inactive
24,CCOC(=O)CSc1nc(C)c(Oc2ccc(Cl)cc2Cl)c(=O)[nH]1,inactive

row,SMILES,B-score
1,O=C1/C(=C\c2cccnc2)CN(Cc2ccccc2)C/C1=C\c1cccnc1,20.8 (active)
2,COc1ccc(-c2csc(Cc3nc(O)cs3)n2)cc1,inactive
3,Cc1ccccc1OC(=O)Cn1c(C(F)(F)F)nc2ccccc21,inactive
4,O=C(O)c1ccc2c(c1)C(=O)N(c1ccc(/C=C/C(=O)c3ccccc3)cc1)C2=O,24.6 (active)
5,CC(C)(C)OC(=O)CNC(=O)c1[nH]cnc1C(=O)N[C@@H](Cc1ccccc1)C(=O)OCc1ccccc1,inactive
6,COc1cc(/C=C2/C(=O)ON=C2C)ccc1OCc1cccc(F)c1,inactive
7,Cc1ccc(CN2CCN(Cc3cccc(C)n3)CC2CCO)cc1 (stereo not given),inactive
8,O=C(O)CCC(=O)N(Cc1ccccc1)Cc1ccccc1,inactive
9,COc1ccc(CN(C(=O)CSc2nnc(-c3ccc(OC)c(OC)c3)o2)c2ccc(F)cc2)cc1,inactive
10,C#CCOc1ccc(/C=C2/C(=O)ON=C2C)cc1OCC,6.2 (active)
11,CC(=O)Nc1ccc(-c2csc(NC=C3C(=O)OC(C)(C)OC3=O)n2)cc1,inactive
12,Cc1nn(Cc2ccccc2)c2c1C(c1ccccc1)C(C#N)=C(N)O2 (stereo not given),inactive
13,Cc1ccc(S(=O)(=O)N(CC(=O)NN=C2CCN(C)CC2)c2ccc(F)cc2)cc1,inactive
14,COc1ccc(-c2nc3c(s2)CCc2onc(-c4ccc(Br)cc4)c2-3)cc1,inactive
15,O=C1N/C(=N\N=C\c2ccco2)SC1Cc1ccc(F)cc1 (stereo not given),inactive
16,CNc1nc(Nc2ccc(C)c(Cl)c2)nc(N)c1[N+](=O)[O-],12.7 (active)
17,Cc1ccc(CSCC2Nc3ccc(C(=O)N4CCN(c5ccc(F)cc5)CC4)cc3NC2=O)cc1 (stereo not given),inactive
18,O=C(Nc1ccccc1Cl)c1ccccc1S(=O)(=O)c1ccccc1[N+](=O)[O-],inactive
19,CCc1ccc(C2C(C#N)=C(N)N(N(C)C)C3=C2C(=O)CCC3)s1 (stereo not given),inactive
20,CCOC(=O)c1ccc(NC(=O)Cc2cccs2)cc1,inactive
21,O=C(Oc1c(-c2ccco2)oc2ccccc2c1=O)c1cccnc1,inactive
22,CC1=NN(c2ccc(Cl)c(C(=O)O)c2)C(=O)/C1=C/c1ccc(-c2ccccc2[N+](=O)[O-])o1,inactive
23,Nc1nc(-c2ccccc2)cc(-c2ccccc2)n1,inactive
24,CC(C)(C)Oc1ccccc1Nc1nc(NCCO)nc(N2CCCC2)n1,inactive

row,SMILES,B-score
1,CC(=O)NCCC(=O)Nc1nc(-c2ccc3c(c2)OCCO3)cs1,inactive
2,O=C1CCNCCN1[C@H](CO)Cc1ccccc1,inactive
3,CCCCOC(=O)CNc1nnc(SCC(=O)OCC)[nH]c1=O,26.4 (active)
4,c1ccc(CN=C2Nc3ccccc3CS2)nc1,inactive
5,Cc1noc(C)c1S(=O)(=O)Nc1cc(C(F)(F)F)ccc1N1CCOCC1,inactive
6,COc1ccc(C(F)(F)F)cc1N/C=C\c1nnnn1-c1ccc(C)cc1,inactive
7,CCc1nnc(NS(=O)(=O)c2ccc(NS(=O)(=O)c3ccccc3)cc2)s1,inactive
8,O=C(CN1CCC(O)(c2ccccc2)CC1)Nc1ccc2c(c1)OCCO2,inactive
9,Cc1cc(-c2n[nH]c(=S)n2/N=C/C(Br)=C/c2ccccc2)n[nH]1,7.31 (active)
10,COC(=O)c1c(C(=O)OC)c2n(c1C)CCS2,inactive
11,COC(=O)Cn1cc(/C=C/[N+](=O)[O-])c2ccccc21,14.7 (active)
12,CC(C)c1nc(SCC(=O)Nc2cccc(C(=O)O)c2)c2c3c(sc2n1)CCCC3,5.64 (active)
13,Oc1ccc(/C=N/Nc2ccc(C(F)(F)F)cn2)cc1O,9.02 (active)
14,COc1ccc(CNS(=O)(=O)c2ccc(-c3cnc(C4CC4)o3)cc2)cc1,inactive
15,COc1ccc(Oc2cn[nH]c2-c2ccc(OC)cc2O)cc1,inactive
16,O=C(CN1CCN(S(=O)(=O)c2ccc3ccccc3c2)CC1)NC(=O)NC1CCCCC1,inactive
17,CC(=O)c1nn(-c2cccc(C(F)(F)F)c2)c(=O)[nH]c1=O,inactive
18,CCc1nnc(NS(=O)(=O)c2ccc(N=Cc3c(C)[nH]n(-c4ccc(C)cc4)c3=O)cc2)s1,5.86 (active)
19,CCOc1ccc(/C=N/NC(=O)C(C)Sc2ccccn2)cc1OCC (stereo not given),inactive
20,CC(CO)N1CCS(=O)(=O)CC1 (stereo not given),inactive
21,CCOc1ccccc1NC(=O)Cc1cccs1,inactive
22,O=C(Nc1cccnc1)c1ccc(Cl)c([N+](=O)[O-])c1,inactive
